# From PubChem BioAssay (NCI)
# This is part of a sample that, as a whole, favours compounds with a hit. Of some 79,000 tested, about 15% had one in any assay. A number with no mark means an inactive call. Activity calls are given as the source filed them. Cut-off read from the data, not from the text of the source: active = growth inhibition above about 70%; inactive = the rest.
# Key:
# [1] = NCI Yeast Anticancer Drug Screen. Data for the rad52 strain (AID 147);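 note: 0% = growth of vehicle-treated control cultures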; conditions: S. cerevisiae rad52 mutant growth inhibition, hits give high values
# In short: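 Genetically altered yeast (DNA damage repair defect) treated with compound; inhibition calculated relative to vehicle.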
# [2] = NCI Yeast Anticancer Drug Screen. Data for the wt1 strain (AID 149);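 note: 0% = growth of vehicle-treated wt1 cultures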; conditions: S. cerevisiae wt1 strain (SPY 50644) growth inhibition, hits give high values
# In short: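 Measured: growth of wt1 yeast under compound versus vehicle treatment, reported as inhibition.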
# [3] = NCI Yeast Anticancer Drug Screen. Data for the mgt1 strain (AID 153); conditions: S. cerevisiae mgt1 mutant growth inhibition, hits give high values
# In short: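 Read-out: yeast growth inhibition vs vehicle control. Strain mgt1, drawn from a panel altered in DNA damage repair or cell cycle control.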
# [4] = NCI Yeast Anticancer Drug Screen. Data for the rad50 strain (AID 155);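 note: 0% = growth of vehicle-only cultures of the same strain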; conditions: S. cerevisiae rad50 strain growth inhibition, hits give high values
# In short: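 Growth of the mutant yeast was measured after compound exposure and referenced to vehicle-treated cultures.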
# [5] = NCI Yeast Anticancer Drug Screen. Data for the mec2-1 strain (AID 157); conditions: S. cerevisiae mec2-1 strain, hits give high values
# In short: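 Cells of the genetically defined mec2-1 yeast strain are incubated with test compound. Inhibition of growth is calculated against vehicle-treated controls.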
# [6] = NCI Yeast Anticancer Drug Screen. Data for the rad14 strain (AID 159);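 note: 0% = growth of vehicle-treated control cultures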; conditions: S. cerevisiae rad14 strain growth inhibition, hits give high values
# In short: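 Here, inhibition of yeast growth was measured after compound exposure, using a strain with a genetic defect in DNA damage repair and vehicle-treated cultures as the reference.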
# [7] = NCI Yeast Anticancer Drug Screen. Data for the sgs1 mgt1 strain (AID 161);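 note: 0% = growth of cultures given vehicle only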; conditions: S. cerevisiae sgs1 mgt1 strain, hits give high values
# In short: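 Mutant yeast exposed to compound; growth scored against vehicle-only wells.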
# [8] = NCI Yeast Anticancer Drug Screen. Data for the CLN2oe strain (AID 163);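 note: 0% = growth of vehicle-only control cultures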; conditions: S. cerevisiae CLN2oe strain, hits give high values
# In short: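 Strain altered in cell-cycle control, incubated with compound; growth compared to solvent-treated controls.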
# [9] = NCI Yeast Anticancer Drug Screen. Data for the cln2 rad14 strain (AID 165);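 note: 0% = growth equal to vehicle treated cultures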; conditions: S. cerevisiae cln2 rad14 strain, hits give high values
# In short: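 The screen exposed genetically defined yeast (cln2 rad14) to test compounds and scored growth inhibition relative to vehicle-treated controls.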
# [10] = NCI Yeast Anticancer Drug Screen. Data for the bub3 strain (AID 167); conditions: S. cerevisiae bub3 mutant strain, hits give high values
# In short: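 Whole-cell yeast assay. The mutant strain was incubated with compounds, and growth inhibition was determined by comparison with vehicle-treated cells.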
# [11] = NCI Yeast Anticancer Drug Screen. Data for the wt2 strain (AID 169);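 note: 0% = growth of vehicle-treated yeast cultures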; conditions: S. cerevisiae wt2 strain growth inhibition, hits give high values
# In short: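 Steps: yeast strain treated with compound; growth recorded; inhibition calculated relative to cultures given vehicle alone.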
# [12] = NCI Yeast Anticancer Drug Screen. Data for the mlh1 strain (AID 171);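 note: 0% = growth of vehicle-treated control cultures of the same strain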; conditions: S. cerevisiae mlh1 strain growth inhibition, hits give high values
# In short: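 Yeast screen: mutant strain plus compound, growth scored against vehicle control wells.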
# [13] = NCI Yeast Anticancer Drug Screen. Data for the sgs1 strain (AID 173);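 note: 0% = growth of vehicle-only control cultures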; conditions: S. cerevisiae sgs1 mutant, hits give high values
# In short: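 Inhibition of yeast growth served as the measure. The mutant strain was treated with each compound, and growth was normalised to cultures receiving vehicle alone.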
# [14] = NCI Yeast Anticancer Drug Screen. Data for the rad18 strain (AID 177); conditions: S. cerevisiae rad18 mutant growth inhibition, hits give high values
# In short: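 Inhibition values reflect reduced yeast growth compared with vehicle-treated controls, using a strain engineered with a DNA damage repair defect.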
# [15] = at 5.0 µM (retest, dose inferred, filed as 0.5)
# [16] = at 50.0 µM (retest, dose inferred, filed as 5.0)
smiles,measurement,setting,value
CC(=O)NC(c1nc2cc(C)c(C)cc2[nH]1)c1nc2cc(C)c(C)cc2[nH]1,growth inhibition,[1]; at 1.2 µM,0%
same,growth inhibition,[1]; at 3.7 µM,-2%
same,growth inhibition,[1]; at 11.0 µM,5%
same,growth inhibition,[1]; at 33.0 µM,28%
same,growth inhibition,[1]; at 100.0 µM,62%
same,growth inhibition,[2]; at 1.2 µM,-20%
same,growth inhibition,[2]; at 3.7 µM,-28%
same,growth inhibition,[2]; at 11.0 µM,-14%
same,growth inhibition,[2]; at 33.0 µM,16%
same,growth inhibition,[2]; at 100.0 µM,62%
same,growth inhibition,[3]; at 1.2 µM,11%
same,growth inhibition,[3]; at 3.7 µM,19%
same,growth inhibition,[3]; at 11.0 µM,31%
same,growth inhibition,[3]; at 33.0 µM,59%
same,growth inhibition,[3]; at 100.0 µM,80% (active)
same,growth inhibition,[4]; at 1.2 µM,13%
same,growth inhibition,[4]; at 3.7 µM,4%
same,growth inhibition,[4]; [15],29%
same,growth inhibition,[4]; at 11.0 µM,15%
same,growth inhibition,[4]; at 33.0 µM,39%
same,growth inhibition,[4]; [16],94% (active)
same,growth inhibition,[4]; at 50.0 µM,61.3%
same,growth inhibition,[4]; at 100.0 µM,67%
same,growth inhibition,[5]; at 1.2 µM,11%
same,growth inhibition,[5]; at 3.7 µM,15%
same,growth inhibition,[5]; [15],36%
same,growth inhibition,[5]; at 11.0 µM,22%
same,growth inhibition,[5]; at 33.0 µM,42%
same,growth inhibition,[5]; [16],94% (active)
same,growth inhibition,[5]; at 50.0 µM,37.2%
same,growth inhibition,[5]; at 100.0 µM,78% (active)
same,growth inhibition,[6]; at 1.2 µM,-22%
same,growth inhibition,[6]; at 3.7 µM,-21%
same,growth inhibition,[6]; at 11.0 µM,-9%
same,growth inhibition,[6]; at 33.0 µM,21%
same,growth inhibition,[6]; at 100.0 µM,66%
same,growth inhibition,[7]; [15],-16%
same,growth inhibition,[7]; [16],78% (active)
same,growth inhibition,[7]; at 50.0 µM,57.5%
same,growth inhibition,[8]; at 1.2 µM,-11%
same,growth inhibition,[8]; at 3.7 µM,2%
same,growth inhibition,[8]; at 11.0 µM,-18%
same,growth inhibition,[8]; at 33.0 µM,12%
same,growth inhibition,[8]; at 100.0 µM,62%
same,growth inhibition,[9]; [15],51%
same,growth inhibition,[9]; [16],92% (active)
same,growth inhibition,[9]; at 50.0 µM,42.8%
same,growth inhibition,[10]; at 1.2 µM,-2%
same,growth inhibition,[10]; at 3.7 µM,15%
same,growth inhibition,[10]; [15],16%
same,growth inhibition,[10]; at 11.0 µM,22%
same,growth inhibition,[10]; at 33.0 µM,56%
same,growth inhibition,[10]; [16],82% (active)
same,growth inhibition,[10]; at 50.0 µM,63.1%
same,growth inhibition,[10]; at 100.0 µM,82% (active)
same,growth inhibition,[11]; at 1.2 µM,-27%
same,growth inhibition,[11]; at 3.7 µM,-25%
same,growth inhibition,[11]; at 11.0 µM,-20%
same,growth inhibition,[11]; at 33.0 µM,20%
same,growth inhibition,[11]; at 100.0 µM,60%
same,growth inhibition,[12]; at 1.2 µM,-45%
same,growth inhibition,[12]; at 3.7 µM,-33%
same,growth inhibition,[12]; at 11.0 µM,-17%
same,growth inhibition,[12]; at 33.0 µM,19%
same,growth inhibition,[12]; at 100.0 µM,64%
same,growth inhibition,[13]; at 1.2 µM,-4%
same,growth inhibition,[13]; at 3.7 µM,-2%
same,growth inhibition,[13]; at 11.0 µM,-1%
same,growth inhibition,[13]; at 33.0 µM,36%
same,growth inhibition,[13]; at 100.0 µM,73% (active)
same,growth inhibition,[14]; at 1.2 µM,-4%
same,growth inhibition,[14]; at 3.7 µM,1%
same,growth inhibition,[14]; at 11.0 µM,6%
same,growth inhibition,[14]; at 33.0 µM,22%
same,growth inhibition,[14]; at 100.0 µM,55%
